According to PubChem BioAssay (Tox21):
Records with an inconclusive call do not appear. The source made the active and inactive calls. Unless noted, the call rests on the fitted dose curve; in most records, active means well fitted curve in the direction sought with a large enough effect in the repeat runs; inconclusive means weak or mixed curves; inactive means no such curve, though single readings can be large; an effect the other way counts as inactive or inconclusive.

Tests used:
[1] = qHTS assay to identify small molecule antagonists of the estrogen receptor alpha (ER-alpha) signaling pathway using the BG1 cell line in the presence of 0.1 nM 17-beta-estradiol - cell viability counter screen (AID 1259241); further: nearly all actives have a fitted effect of over 40% in size
How it was run: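 Measures cytotoxicity alongside the ER-alpha antagonist readout: VM7Luc4E2 cells, charcoal-stripped serum, 0.1 nM 17beta-estradiol final, 22 hr compound incubation at 37C, CellTiter-Fluor fluorescence.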

[2] = qHTS assay to identify small molecule antagonists of the androgen receptor (AR) signaling pathway using the MDA cell line in the presence of 0.5 nM R1881 - cell viability counter screen (AID 1259242); further: nearly all actives have a fitted effect of over 45% in size
How it was run: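 Human breast carcinoma MDA-kb2 cells, cultured without CO2, receive compounds alongside 0.5 nM (final) R1881 agonist. After 16 hr at 37C, viability is taken as live-cell protease signal.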

[3] = biological target: Estrogen receptor (Homo sapiens) (UniProt P03372); test: qHTS assay to identify small molecule antagonists of the estrogen receptor alpha (ER-alpha) signaling pathway using the BG1 cell line in the presence of 0.1 nM 17-beta-estradiol (AID 1259244); further: nearly all actives have a fitted effect of over 50% in size
How it was run: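 Seeding of stripped-serum-adapted VM7Luc4E2 cells, 24 h attachment, compound transfer, then 0.1 nM final 17beta-estradiol; after 22 h incubation, ONE-Glo reagent and luminescence reading.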

[4] = qHTS assay to identify small molecule HDAC inhibitors (AID 1259364);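 further: wild-type HCT-116 cells with endogenous class I/II HDAC activity; top concentration of the series differs between compounds; nearly all actives have a fitted effect of over 45% in size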
How it was run: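 After a 2 hr compound incubation (37C, 5% CO2), HCT-116 cells seeded at 1,500/well the day before received HDAC-Glo reagent; signal read as luminescence after 30 min at room temperature.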

[5] = qHTS assay to identify small molecule HDAC inhibitors - cell viability counter screen (AID 1259365); further: series mostly up to about 92 µM; nearly all actives have a fitted effect of over 50% in size
How it was run: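 Following a 2hr exposure of overnight-plated wild-type HCT-116 cells to DMSO-delivered compounds, CellTiter-Glo was added and luminescence recorded after 30min at room temperature.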

[6] = qHTS assay to identify small molecule agonists of the sonic hedgehog signaling (Shh) pathway - cell viability counter screen (AID 1259366); further: nearly all actives have a fitted effect of over 50% in size
How it was run: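 After a 4hr attachment at 37C, NIH/3T3 cells bearing an integrated Gli1-driven luciferase reporter were dosed with compounds. Treatment lasted 24hr, with the final hour including CellTiter-Fluor for a fluorescence viability measurement.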

[7] = qHTS assay to identify small molecule antagonists of the sonic hedgehog signaling (Shh) pathway - cell viability counter screen (AID 1259367); further: nearly all actives have a fitted effect of over 55% in size
How it was run: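 Cytotoxicity was assessed in parallel with Shh reporter activity by measuring live-cell protease fluorescence (CellTiter-Fluor) in NIH/3T3 cells stably carrying Gli1-Luc, treated with compound under conditioned medium stimulation for 23 hr plus 1 hr reagent incubation.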

[8] = qHTS assay to identify small molecule agonists of the sonic hedgehog signaling (Shh) pathway (AID 1259368; calls by dose curve;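 further: NIH/3T3-derived 3T3Gli1-Luc cells carrying a stable Gli1-driven firefly luciferase reporter; series mostly up to about 92 µM; nearly all actives have a fitted effect of over 15% in size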)
How it was run: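 Stable NIH/3T3 Gli1-Luc reporter clone; 24 hr cpd exposure after a 4 hr settling period; luminescence endpoint.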

[9] = biological target: Estrogen receptor beta (Homo sapiens) (UniProt Q92731); test: qHTS assay to identify small molecule agonists of the estrogen receptor beta (ER-beta) signaling pathway (AID 1259377; active means well fitted activation curve with a large enough effect in the signal ratio in the repeat runs, not every such curve was filed as active; the % refers to the signal ratio)
How it was run: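 In HEK293T cells bearing a UAS-beta-lactamase reporter under ER-beta control, DMSO-delivered compounds were incubated for 16 hr at 37C. Activity was detected as fluorescence 2 hours after LiveBLAzer B/G FRET substrate addition.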

[10] = biological target: Estrogen receptor beta (Homo sapiens) (UniProt Q92731); test: qHTS assay to identify small molecule antagonists of the estrogen receptor beta (ER-beta) signaling pathway (AID 1259378; active means well fitted inhibition curve with a large enough effect in the signal ratio in the repeat runs, not every such curve was filed as active; the % refers to the signal ratio)
How it was run: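 ER-beta-UAS-bla HEK293T (GripTite) cells in 2% charcoal-stripped FBS medium were preincubated 6 hr at 37C, dosed with compound, then stimulated with 1 nM E2 (final) for 16 hr; beta-lactamase reporter read by B/G FRET fluorescence after 2 hr substrate loading.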

[11] = qHTS assay to identify small molecule agonists of the androgen receptor (AR) signaling pathway in the presence of an antagonist - cell viability counter screen (AID 1259379);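 further: MDA-kb2 human breast cancer cells carrying an MMTV luciferase reporter; series mostly up to about 92 µM; nearly all actives have a fitted effect of over 25% in size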
How it was run: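 Counter screen for cell viability run in parallel with the AR agonist-mode luciferase assay. MDA-kb2 cells were co-treated with nilutamide (3.0uM final) and compounds, then incubated 16 hr at 37C, and CellTiter-Fluor fluorescence was measured.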

[12] = qHTS assay to identify small molecule agonists of the estrogen receptor beta (ER-beta) signaling pathway - cell viability counter screen (AID 1259380); further: nearly all actives have a fitted effect of over 30% in size
How it was run: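 In this qHTS counter screen, HEK293T cells carrying an ER-beta/UAS beta-lactamase reporter, grown in 2% charcoal-stripped FBS, received compound for 16 hr; ATP-based CellTiter-Glo luminescence was then read after 30 min at room temperature.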

[13] = biological target: Estrogen receptor (Homo sapiens) (UniProt P03372); test: qHTS assay to identify small molecule agonists of the estrogen receptor alpha (ER-alpha) signaling pathway in the presence of an antagonist (AID 1259383; calls by dose curve; further: top concentration of the series differs between compounds; nearly all actives have a fitted effect of over 15% in size)
How it was run: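 ER-alpha agonism measured under antagonist challenge: 10.0nM ICI-182,780 (final) plus compound, 15 concentrations, 22hr, VM7Luc4E2 ERE-luciferase cells. Read by luminescence.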

[14] = qHTS assay to identify small molecule agonists or antagonists of the thyroid stimulating hormone receptor (TSHR) signaling pathway - wild type cell line counter screen (AID 1259384; calls by dose curve)
How it was run: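 Wild-type HEK293 cells were plated 18 h at 37 C/5% CO2, pin-dosed with compound plus Ro20-1724 medium, held 30 min at room temperature, then given cAMP-d2 and anti-cAMP-cryptate; fluorescence was read after 1 h. Fifteen concentrations, triplicate.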

[15] = biological target: Thyrotropin receptor (Homo sapiens) (UniProt P16473); test: qHTS assay to identify small molecule antagonists of the thyroid stimulating hormone receptor (TSHR) signaling pathway (AID 1259385; calls by dose curve; further: nearly all actives have a fitted effect of over 20% in size)
How it was run: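 TSHR-HEK293 cells were plated and held 18 h at 37C/5% CO2, then given compound plus Ro20-1724 and stimulated with TSH at 1.5 ng/mL final. After 30 min at room temperature, cAMP was detected with cAMP-d2/anti-cAMP-cryptate (1 h) by fluorescence.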

[16] = qHTS assay to identify small molecule antagonists of the sonic hedgehog signaling (Shh) pathway (AID 1259369; calls by dose curve; further: nearly all actives have a fitted effect of over 45% in size)
How it was run: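 Gli1 transcriptional reporter (firefly Luc) in NIH/3T3 background, conditioned-medium activated. 24hr exposure, luminescence endpoint.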

[17] = qHTS assay to identify small molecule antagonists of the estrogen receptor beta (ER-beta) signaling pathway - cell viability counter screen (AID 1259382); further: series mostly up to about 92 µM; nearly all actives have a fitted effect of over 55% in size
How it was run: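 HEK293T ER-beta-UAS-bla, 2% charcoal-stripped FBS; compounds + 1nM E2 16 hr 37C; CellTiter-Glo luminescence, 30 min RT.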

[18] = qHTS assay to identify small molecule phospholipidosis (PLD) inducers (AID 1259344; active means well fitted curve in the direction sought with a large enough effect; an effect the other way counts as inactive or inconclusive)
How it was run: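 Cells (HepG2, 900 per well) attach for 4 h, receive LipidTOX Red and compound together, incubate 24 h at 37 C, are fixed 30 min with paraformaldehyde/Hoechst, then imaged at one site per well.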

Measured: Potency

Sequence of Estrogen receptor (Homo sapiens) (P03372 whole entry, looked up): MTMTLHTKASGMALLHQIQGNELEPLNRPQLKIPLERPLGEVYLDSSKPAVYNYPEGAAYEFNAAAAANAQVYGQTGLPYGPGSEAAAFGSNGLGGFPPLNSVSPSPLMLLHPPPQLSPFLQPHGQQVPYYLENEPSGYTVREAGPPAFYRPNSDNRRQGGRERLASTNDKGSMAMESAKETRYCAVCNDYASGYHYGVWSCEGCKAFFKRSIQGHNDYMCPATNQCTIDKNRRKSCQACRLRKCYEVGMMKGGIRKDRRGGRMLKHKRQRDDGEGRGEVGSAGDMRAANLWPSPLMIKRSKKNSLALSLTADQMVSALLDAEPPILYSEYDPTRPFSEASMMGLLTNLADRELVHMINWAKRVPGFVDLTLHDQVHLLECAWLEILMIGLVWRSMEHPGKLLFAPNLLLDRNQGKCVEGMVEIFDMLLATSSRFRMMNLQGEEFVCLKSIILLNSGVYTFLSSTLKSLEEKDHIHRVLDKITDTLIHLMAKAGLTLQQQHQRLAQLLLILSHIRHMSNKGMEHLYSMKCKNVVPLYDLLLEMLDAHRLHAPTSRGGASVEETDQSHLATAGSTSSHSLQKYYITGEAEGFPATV
Sequence of Thyrotropin receptor (Homo sapiens) (P16473 whole entry, looked up): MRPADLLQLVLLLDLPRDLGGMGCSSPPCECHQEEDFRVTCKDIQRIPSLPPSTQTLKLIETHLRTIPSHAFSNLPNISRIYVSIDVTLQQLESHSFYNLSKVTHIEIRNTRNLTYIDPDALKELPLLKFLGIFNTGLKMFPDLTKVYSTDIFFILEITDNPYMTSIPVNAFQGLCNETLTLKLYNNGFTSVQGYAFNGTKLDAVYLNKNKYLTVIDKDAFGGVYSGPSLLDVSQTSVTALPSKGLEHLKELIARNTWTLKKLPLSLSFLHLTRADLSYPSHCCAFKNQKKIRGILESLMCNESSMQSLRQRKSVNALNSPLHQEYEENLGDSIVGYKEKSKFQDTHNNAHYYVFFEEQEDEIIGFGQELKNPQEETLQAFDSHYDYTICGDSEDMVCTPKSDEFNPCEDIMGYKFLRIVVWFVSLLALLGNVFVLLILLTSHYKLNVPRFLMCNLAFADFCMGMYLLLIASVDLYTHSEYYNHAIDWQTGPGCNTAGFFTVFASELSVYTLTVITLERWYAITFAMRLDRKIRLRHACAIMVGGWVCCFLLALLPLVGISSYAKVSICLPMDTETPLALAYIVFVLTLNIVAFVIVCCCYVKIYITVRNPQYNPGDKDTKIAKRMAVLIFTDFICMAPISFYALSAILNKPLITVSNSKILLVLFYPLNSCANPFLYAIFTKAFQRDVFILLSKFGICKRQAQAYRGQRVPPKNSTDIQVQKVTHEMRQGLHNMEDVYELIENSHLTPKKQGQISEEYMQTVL
Sequence of Estrogen receptor beta (Homo sapiens) (Q92731 whole entry, looked up): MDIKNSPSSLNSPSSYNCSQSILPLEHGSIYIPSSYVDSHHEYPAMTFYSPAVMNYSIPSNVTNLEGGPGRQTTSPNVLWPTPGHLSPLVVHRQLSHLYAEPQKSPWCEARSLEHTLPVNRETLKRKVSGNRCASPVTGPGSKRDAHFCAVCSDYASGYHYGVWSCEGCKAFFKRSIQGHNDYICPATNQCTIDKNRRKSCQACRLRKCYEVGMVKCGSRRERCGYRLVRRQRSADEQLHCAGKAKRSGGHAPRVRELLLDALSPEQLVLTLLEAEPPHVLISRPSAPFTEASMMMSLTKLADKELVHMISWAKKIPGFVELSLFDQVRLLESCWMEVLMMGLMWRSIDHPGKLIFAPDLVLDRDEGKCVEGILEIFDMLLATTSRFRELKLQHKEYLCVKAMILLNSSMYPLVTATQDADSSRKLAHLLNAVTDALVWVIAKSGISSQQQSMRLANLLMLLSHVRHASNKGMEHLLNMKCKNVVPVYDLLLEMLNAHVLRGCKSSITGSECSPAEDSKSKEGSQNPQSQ

CC(CC=O)CC(C)(C)C (stereo unspecified)
not listed: [16] | [17] | [18]
inactive: all other assays above

CN(C)CCN(C)CCN(C)C
not listed: [9] | [10] | [15] | [18]
inactive: all other assays above

CO/N=C(\C(=O)N[C@@H]1C(=O)N2C(C(=O)O)=C(CSc3nc(=O)c(O)nn3C)CS[C@H]12)c1csc(N)n1
not listed: [9] | [10]
inactive: all other assays above

CCCCN(CCC(=O)OCC)C(C)=O
not listed: [18]
inactive: all other assays above

C=CC(C)(CCC=C(C)C)OC(=O)CC (stereo unspecified)
not listed: [18]
inactive: all other assays above

CNCC(O)c1ccc(O)c(O)c1 (stereo unspecified)
not listed: [9] | [10] | [14] | [18]
inactive: all other assays above

[K+]
not listed: [17] | [18]
inactive: all other assays above

CCCC[N+](C)(CCCC)CCCC
not listed: [10] | [18]
inactive: all other assays above

CCN1C=CN(C)C1C (stereo unspecified)
not listed: [9] | [10] | [18]
inactive: all other assays above

CC(C)(C)OC(=O)c1cccc(N)c1
not listed: [13] | [18]
inactive: all other assays above

CC(=O)c1ccccc1[N+](=O)[O-]
not listed: [4] | [16] | [18]
inactive: all other assays above

CC[C@H]1OC(=O)[C@H](C)[C@@H](O[C@H]2C[C@@](C)(OC)[C@@H](O)[C@H](C)O2)[C@H](C)[C@@H](O[C@@H]2O[C@H](C)C[C@H](N(C)C)[C@H]2O)[C@](C)(OC)C[C@@H](C)C(=O)[C@H](C)[C@@H](O)[C@]1(C)O
not listed: [6] | [9] | [10] | [14] | [15] | [16]
inactive: all other assays above

C=CC(=O)OCCCl
not listed: [18]
inactive: all other assays above

CCOCC(C)O (stereo unspecified)
not listed: [18]
inactive: all other assays above

CC(=O)c1cnccn1
not listed: [9] | [10] | [16] | [17] | [18]
inactive: all other assays above

COc1cc(C(=O)OC(COCCC(C)C)CN2CCOCC2)cc(OC)c1OC (stereo unspecified)
not listed: [15] | [16]
inactive: all other assays above
